Peg3 promoter = Peg3 promoter activity inhibition; inhibition, % at 20 µM; AID 588405; HeLa PEG-Prom luciferase reporter, luminescence, overnight; 360,000 tested, 1.7% active;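 active = inhibition of at least 50% at 20 µM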
CHOP inh = CHOP inhibition in unfolded protein response. CHO-K1 CHOP-promoter luciferase, tunicamycin-induced, 15-18 h. inhibition, % at 10 µM. 220,000 tested, 3.8% active. AID 2732;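 active = compounds that reduced the stress-induced luciferase reporter signal by more than about 70% of percent inhibition, limit read from the data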
KKLEB tox = counter-screen for CF NF-kB inhibitors: cytotoxicity; KKLEB CF airway cells viability, ATPlite luminescence, overnight; active compounds read low; cells stimulated with P. aeruginosa culture filtrate; AID 602141; activity change (cytotoxicity), % at 5 µM; 360,000 tested, 0.36% active;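 active = corrected activity change at or below -50% at 5 µM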
CF NFkB block = blocks PAF-induced NF-kB reporter in cystic fibrosis cells; KKLEB NF-kB-GFP reporter, GFP fluorescence overnight; 360,000 tested, 0.86% active; inhibition, % at 5 µM;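 active = at least 50% inhibition at 5 µM, scaled per plate between neutral and stimulator controls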;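 note: PAF is a Pseudomonas aeruginosa culture filtrate used as stimulus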
MITF TRPM1 inh = reduces MITF-dependent TRPM1 promoter luciferase signal; SK-MEL-5 TRPM1 promoter luciferase, 24 h; inhibition, % at 12.5 µM; 330,000 tested, 0.83% active; AID 488899;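 active = mean inhibition across replicates of 60% or more, whatever share of single replicates reaches that level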
HIF-2a block = inhibitors of HIF-2a; 786-0 RCC cells HIF-2a reporter, luciferase luminescence, overnight; inhibition, % at 18.8 µM; 360,000 tested, 0.72% active; AID 624352;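 active = inhibition of the luminescence signal of 40% or more relative to plate controls, in a single-dose primary screen at 18.75 µM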
Of the large screens only hits and unclear results are named; the others gave an inactive call. In the library only some 4.3% were active in any assay of this set; here they are far more common.

Cc1ccc2nc(N3CC(=O)Nc4ccccc43)nc(-c3ccccc3)c2c1	CHOP inh 89
CC(C)C[C@]1(c2ccccc2)ON(c2ccccc2C(F)(F)F)C1=O	none (no result: CHOP inh)
O=C(O)C1C(c2ccccc2)c2ccccc2C(O)C1CO (configuration not stated)	none (no result: CHOP inh)
Cc1cnc(NC(=O)c2cc3c(C)nn(-c4ccccc4)c3s2)s1	CHOP inh 86
COCCOc1ccc(C(F)(F)F)cc1NC(=O)c1ccc(C(F)(F)F)cc1	none
C=CCn1c(SCc2c(C)noc2C)nc2sc3c(c2c1=O)CCCC3	CHOP inh 82.7
COCOCCn1cc(CN2CCS(=O)(=O)N(Cc3ccc(-c4ccc(F)nc4)cc3)C(CC(C)C)C2=O)nn1 (configuration not stated)	none (no result: CHOP inh, MITF TRPM1 inh)
CC(=O)NC(c1cccs1)c1cc(F)c2cccnc2c1O (configuration not stated)	none (no result: CHOP inh)
CCc1ccc2c(CN(C)Cc3ccc(OC(F)F)c(OC)c3)cc(=O)oc2c1	none (no result: CHOP inh)
CN(C)c1c2ccccc2nc2c(F)c(F)c(F)c(F)c12	CHOP inh 70
C[C@]12C=CC(=O)C=C1CC[C@H]1[C@@H]3C[C@@H](O)[C@](O)(C(=O)CO)[C@@]3(C)C[C@H](O)[C@@]12F	CF NFkB block 77
Oc1ccc(Nc2ccc3ccccc3c2)cc1	none (no result: CHOP inh, MITF TRPM1 inh)
CN(C)S(=O)(=O)c1ccc(C(=O)NCCC(=O)N2CCCC2)cc1	none (no result: CHOP inh)
Cc1ccccc1CN1CCN(c2nc3ccccc3s2)CC1	none (no result: CHOP inh)
Clc1cccc(-c2nnc(SCc3nc4ccccc4[nH]3)n2Cc2ccco2)c1	none
Cn1c2c(c(=O)[nH]c1=O)C(c1cccc(O)c1)C1=C(N2)c2ccccc2C1=O (configuration not stated)	none
C=CCOc1ccc(-c2nc3c(c(=O)[nH]c(=O)n3CCCC)n2C)cc1Br	none (no result: CHOP inh)
O=S(=O)(c1ccccc1)N1CCN(S(=O)(=O)c2ccccc2)C1	none
NC(=O)COC(=O)/C=C/c1cccc(Br)c1	none
CCCCN(CC)Cc1ccc(CNC(=S)Nc2c(C)cc(C)cc2C)o1	none
CCCCC(CC)C(=O)O (configuration not stated)	none (no result: CHOP inh, MITF TRPM1 inh)
CC1=C/C(=N\NC(=S)Nc2cccnc2)CC(C)(C)C1	MITF TRPM1 inh 62
O=C(Nc1cccc(C(F)(F)F)c1)c1ccc2sc([C@H]3C[C@H](O)[C@@H](CO)O3)nc2c1	none (no result: CHOP inh, MITF TRPM1 inh)
O=C1CC2(CCCCC2)CC(=O)N1CCc1ccccc1	none (no result: CHOP inh)
Cc1ccc(NCC(=O)N/N=C/c2cccc(Br)c2)cc1	none
CC(=O)Nc1ccc(S(=O)(=O)NCC2CC3CCC2C3)cc1 (configuration not stated)	none (no result: CHOP inh)
COc1cc2cnc(-c3ccccc3)c(-c3ccc(C(F)(F)F)cc3)c2cc1OC	Peg3 promoter 64 (no result: CHOP inh)
CCSc1nnc(N2C(=O)c3ccc(C(=O)c4ccc(C(=O)O)cc4)cc3C2=O)s1	none (no result: CHOP inh)
Cn1c(SCC(=O)Nc2ccc3c(c2)oc2ccccc23)nnc1-c1ccccc1	CHOP inh 88
Cc1cc2ccccc2c(=O)n1CC(=O)NCC(=O)N1CCN(c2cccc(Cl)c2)CC1	CHOP inh 89
Nc1nc(CCl)nc(N(c2ccccc2)c2ccccc2)n1	KKLEB tox -73, CF NFkB block 70 (no result: MITF TRPM1 inh)
C[C@H]1CC[C@H]2C(=O)N3[C@H](c4ccccc4Br)[C@@H](C)CC[C@H]3C(=O)N2[C@@H]1c1ccccc1Br	CHOP inh 85 (no result: Peg3 promoter, KKLEB tox, CF NFkB block, MITF TRPM1 inh, HIF-2a block)
O=C(/C=C/c1ccccc1F)c1cccc([N+](=O)[O-])c1	none
COCCC1CCCCN1C(=O)c1cc(COc2ccc(C)nc2)on1 (configuration not stated)	KKLEB tox -95, CF NFkB block 69 (no result: CHOP inh)
COc1cccc(/C=N/Nc2ncnc(Cl)c2N)c1O	Peg3 promoter 85, HIF-2a block 63
Cc1ccc(N=Nc2ccc(O)c3ncccc23)cc1C	CHOP inh 92
O=C(c1ccc(-n2cncn2)c2ccoc12)N1CCOCC1	none (no result: CHOP inh, MITF TRPM1 inh)
Oc1ccc(C[C@H]2CNCCN2CCCCC2CCCCC2)cc1	Peg3 promoter 106 (no result: CHOP inh)
Cc1c(C(=O)Nc2cc(F)ccc2F)sc2nc3n(c(=O)c12)CCCCC3	none (no result: CHOP inh)
NS(=O)(=O)c1ccc(N2CCN(C(=O)c3ccco3)CC2)nc1	Peg3 promoter 51.1 (no result: CHOP inh)
C#CCn1c2ccccc2c2nc3ccccc3nc21	none (no result: CHOP inh)
CC(NCC(O)COc1ccc2ccccc2c1)c1ccccc1 (configuration not stated)	Peg3 promoter 66 (no result: CHOP inh)
O=C1/C(=C/c2cccnc2)SC(=S)N1C1CCS(=O)(=O)C1 (configuration not stated)	CF NFkB block 72, HIF-2a block 53
CCCCCCCn1c2c(c(=N)c3ccccc31)CCC2	MITF TRPM1 inh 86
C=CCN1C(=O)C(Cc2ccc(C)cc2)S/C1=N/N=C/c1ccco1 (configuration not stated)	CHOP inh 76
COC(CNC(=O)CCc1c(C)nc2c(c(C)nn2-c2ccc(C)cc2)c1C)OC	none (no result: CHOP inh)
O=C(CCc1ccccc1)Nc1cccc(NC(=O)CCc2ccccc2)c1	CHOP inh 72
Cc1ccc(-c2noc(CN(C(=O)c3cccc(Br)c3)C(C)C)n2)cc1	CHOP inh 71 (no result: MITF TRPM1 inh)
CSCCC(C(=O)Nc1c(C)cccc1C)n1c(-c2cc(C)cs2)nc2ccccc21 (configuration not stated)	none (no result: Peg3 promoter, CHOP inh, KKLEB tox, CF NFkB block, MITF TRPM1 inh)
CSC(=Nc1ccccc1)C(C#N)c1nc2ccccc2[nH]1 (configuration not stated)	CHOP inh 82
O=C(Nc1ccccc1F)C1CCCN1S(=O)(=O)c1ccc(Cl)cc1 (configuration not stated)	none (no result: CHOP inh)
COc1ccc(-c2cc3nc(-c4ccccc4)cc(N4CCN(C(=O)c5ccoc5)CC4)n3n2)cc1	Peg3 promoter 55 (no result: CHOP inh, MITF TRPM1 inh)
Clc1ccc(CSc2ccc(-c3ccccn3)nn2)cc1	none
Cc1cc(NCCCn2ccnc2)n2ncc(-c3ccc(Cl)cc3)c2n1	KKLEB tox -55, CF NFkB block 55 (no result: CHOP inh)
CCCC[C@@H](CNC)NC[C@H](Cc1ccc(O)cc1)NCCc1ccc(OCC)cc1	Peg3 promoter 97, MITF TRPM1 inh 96 (no result: CHOP inh)
O=C(CNC(=O)c1ccc(N2CCCC2=O)cc1)Nc1ccc(F)c(F)c1F	none (no result: CHOP inh)
O=C1C(Cl)=C(NCc2cccnc2)C(=O)c2ccccc21	MITF TRPM1 inh 98 (no result: CHOP inh)
C/C(=N/O)c1cc(C(C)(C)C)c(O)c(C(C)(C)C)c1	CHOP inh 86
CCCCNC(=NCc1cccc(C(F)(F)F)c1)Nc1ccccc1	Peg3 promoter 76 (no result: CHOP inh)
